The values that follow come from PubChem BioAssay (NCI).

Test in all cases: NCI-60 one-dose screen, 48 h (100 = growth as untreated, 0 = no growth, -100 = all killed)
Conditions in all cases: 10 µM unless noted

Test [1] has as its system SR leukemia.
Test [2] deals with RPMI-8226 leukemia.
Test [3] relates to OVCAR-8 ovarian.
The subject of test [4] is OVCAR-5 ovarian.
Test [5] relates to OVCAR-4 ovarian.
For test [6], the system named is IGROV1 ovarian.
The subject of test [7] is OVCAR-3 ovarian.
For test [8], the system named is HS 578T breast.
Test [9] relates to NCI/ADR-RES ovarian.
The subject of test [10] is SK-OV-3 ovarian.

The panel holds about 83,000 compounds, 20% with a hit somewhere; the sample as a whole holds those more often.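 Growth was measured after 48 h exposure to one concentration of compound in 96-well plates. Values under 10 count as active.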 Unmarked numbers belong to inactive results. Activity calls are given as the source filed them.

Turning to `COc1ccc(-c2ccc(-c3ccc(C(=N)N)s3)s2)cc1Cl`, the growth in test [1] was -16.5% (active); in test [2] it was -39.7% (active); in [3], -23.3% (active); in test [4], 68.4%; in [5] it was 72.5%; in test [6], 5.34% (active). Moreover, the figures for the growth in test [7], in test [8] and in test [9] were -90.6% (active), 87% and 27.8%, respectively.
For `COc1ccc(Nc2nc(N)nc3c2CCN(Cc2ccc(OC)cc2OC)C3=O)cc1`, the growth in test [1] is 60.2%; in test [2] it was 41.9%; in [3], 82.6%; in test [4], 72.5%; in test [5], 91.2%; in test [10] it was 90.5%. Further, the growth is 88% in test [7], 82.7% in test [8] and 93.4% in test [9].
For the molecule `CN(C)CCCN(c1nc(C(Cl)(Cl)Cl)ns1)c1nc(C(Cl)(Cl)Cl)ns1`, the growth was 17.1% in test [1]; 9.37% (active) in [2]; 55.3% in [3]; 66.5% in test [4]; 86.6% in [10]; 36.6% in test [6]. Moreover, the growth in [7] was 31.7%; in test [8], 46%; in [9], 48.8%.
`CCN(CC)CCC(CNc1ccnc2cc(Cl)ccc12)c1ccc(Cl)cc1` (configuration not stated): the growth is -13.2% (active) in test [1]; -0.553% (active) in test [2]; 1.27% (active) in test [3]; 22% in test [4]; -12.9% (active) in test [10]; 33.5% in [6]. The results for the growth in test [7], in test [8] and in test [9] were 25%, -66.8% (active) and 23.4%, respectively.
Turning to `COc1ccc(CNCCCN2C(=O)c3ccc4c5c(ccc(c35)C2=O)C(=O)N(CCCNCCCCNCCCN)C4=O)c(OC)c1OC`, the growth in [1] is 6.04% (active); in [2], 39.7%; in test [3] it was 4.39% (active); in [5], -48.3% (active); in test [10], 51.7%; in test [6] it was -4.4% (active). For the same molecule, the growth in test [7] is 3.29% (active); in [8], 73.1%; in test [9] it was 60.7%.
Turning to `COc1cc(C2CC(c3ccc4c(c3)OCO4)=NN2C(C)=O)cc(OC)c1OC` (configuration not stated), the growth in test [1] is 19.9%; in test [2], 39.2%; in test [3], 42%; in test [5], 54.5%; in [10], 10.6%; in test [7], -5.71% (active). Moreover, the growth in test [8] is -7.69% (active); in test [9], 4% (active).
`CC(C)(C)NCCC(O)c1cc2c(Cl)cc(Cl)cc2c2cc(C(F)(F)F)ccc12` (configuration not stated): the growth was -77.5% (active) in [1]; -40% (active) in [2]; -81.1% (active) in [3]; -83.2% (active) in [4]; 15.6% in test [10]; -63.2% (active) in [6]. The figures for the growth in [7], in test [8] and in test [9] were -88.7% (active), -56.9% (active) and -80% (active), respectively.
Regarding `CCCCCc1cc[n+](CC(=O)c2ccc([N+](=O)[O-])cc2)cc1`, the growth was 73.2% in test [1]; 45.1% in test [2]; 77% in [3]; 109% in [4]; 26.3% in test [5]; 110% in test [6]. The figures for the growth in test [7], in test [8] and in [9] were 58.8%, 106% and 110%, respectively.
With `O=C(/C=C/c1cc(-c2ccc3c(c2)OCO3)n[nH]1)c1ccc2c(c1)OCO2`, the growth in test [1] was 44.5%; in [2], 56.6%; in test [3], 86.9%; in [5], 71.3%; in test [10], 109%; in test [6], 91.6%. The growth was 90.7% in [7], 95.2% in [8] and 102% in test [9].
Turning to `COC(=O)C1CCCN1C(=O)[C@@H]1CCCN1C(=O)[C@H](Cc1c[nH]c2ccccc12)NC(=S)Nc1cc(C(F)(F)F)cc(C(F)(F)F)c1` (some centres not stated), the growth in [1] was 0.677% (active); in [2], 36.6%; in test [3], 42.7%; in [5], 61.1%; in test [10], 87.4%; in test [6], 47.1%. Further, the growth was 57.2% in test [7], 65.4% in test [8] and 52.6% in [9].
Regarding `Oc1ccc2cc(Br)ccc2c1-c1c(O)ccc2cc(Br)ccc12`, the growth in [1] is 30.9%; in [2], 64.9%; in [3], 72.7%; in test [4], 94.1%; in test [10], 64.7%; in test [6] it was 28%. In addition, the values for the growth in [7], in test [8] and in test [9] were 65.5%, 50.2% and 56.2%, respectively.
On to `COc1cc(NCCCCCN)c2ncccc2c1`, for which the growth in test [1] is 70.6%; in test [2], 88.8%; in [3] it was 100%; in test [5] it was 86.8%; in [10], 109%; in [6], 98%. The growth in [8] is 113%; in test [9], 109%.
Turning to `CCN1CCN(c2nc(NNC(=O)c3ccccc3)nc(N3CCN(C(c4ccccc4)c4ccccc4)CC3)n2)CC1`, the growth in test [1] is -20.5% (active); in test [2], 42%; in test [4], 96.2%; in test [5] it was 38.2%; in [10], 89.7%; in [6] it was 53.1%. Besides, the growth is 52.1% in test [7], 79.2% in test [8] and 79% in [9].
As for `COc1ccc2c(c1)NC1=C(C(=O)OC1)C2c1cc(OC)c2c(c1)OCO2` (configuration not stated), the growth in [1] was 2.24% (active); in test [2] it was 25.1%; in [3], 20.7%; in test [5] it was 46%; in test [6] it was 24.4%; in test [7] it was -44.9% (active). In addition, the results for the growth in test [8] and in test [9] were 14% and 1.91% (active), respectively.
For `CC[N+](CC)=c1cc2oc3cc(N(C)C)ccc3nc-2cc1C`, the growth was 59% in test [1]; 45.3% in [2]; 8.33% (active) in test [3]; -27.6% (active) in [4]; 59.9% in test [10]; -56.4% (active) in [6]. Besides, the figures for the growth in test [7], in test [8] and in test [9] were -55.6% (active), 89.1% and 79.3%, respectively.
